Several values for one entry are separate records, joined by “and”; a condition that tells them apart may be missing. Identical values can stand only once. Results filed as inconclusive are left out. Activity calls are given as the source filed them. Unless noted, calls come from the whole dose curve; as a rule, active = well fitted curve in the direction sought with a large enough effect; inconclusive = small, poorly fitted or top-dose-only effect, or another doubt; inactive = no such curve, though single readings can be large; an effect the other way counts as inactive or inconclusive. Peptide text beside a SMILES is read from it.
Tests used:
[1] = Cell Viability - HUV-EC-C (AID 542);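 note: cells exposed to compound for 40 hours; nearly all actives have a fitted effect of over 35% in size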; note: potency is the fitted concentration of half-maximal effect; for activity change, negative = cytotoxicity: % is set by controls: 0 for no effect and ±100 for the full control effect
Procedure, shortened: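 Decrease in cellular ATP, quantified by luciferase luminescence, reflects toxicity in normal human vascular endothelial HUV-EC-C cells given compound for 40 hr in complete culture medium. Values are AC50s from concentration-response curves.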

[2] = Cell Viability - SH-SY5Y (AID 544);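 note: cells exposed to compound for 40 hours; nearly all actives have a fitted effect of over 55% in size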; note: potency is the fitted concentration of half-maximal effect
Procedure, shortened: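 Cytotoxicity is scored as a concentration-dependent fall in intracellular ATP in human SH-SY5Y cells treated 40 hr in complete culture medium. Potency is expressed as AC50 from a Hill equation fit.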

[3] = Cell Viability - Renal Proximal Tubule (AID 545);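 note: cells exposed to compound for 40 hours; nearly all actives have a fitted effect of over 40% in size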; note: potency is the fitted concentration of half-maximal effect
Procedure, shortened: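 Rat kidney proximal tubule cells, freshly isolated; 1000 cells/well, 5 hr settle, compound 40 hr 37 °C. CellTiter-Glo 20 min RT, luminescence read. AC50 by standard Hill fit.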

[4] = Cell Viability - Mesenchymal (AID 546);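 note: cells exposed to compound for 40 hours before reading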; note: potency is the fitted concentration of half-maximal effect
Procedure, shortened: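 Normal human renal glomerulus-derived kidney mesenchymal cells, 1000 per well in complete medium, were treated with compounds for 40 hr at 37 °C. Viability was read as intracellular ATP by CellTiter-Glo luminescence; AC50 values came from Hill-equation fits of qHTS concentration-response data.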

[5] = Cellular Toxicity (caspase-3) HepG2 (AID 654);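 note: cells exposed to compound for 16 hours before reading; 0% = DMSO alone and 100% = caspase signal from 100 µM tamoxifen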
Procedure, shortened: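 qHTS, HepG2, 1500 cells/well, complete medium; cpd 16 h 37 °C; Caspase-Glo 3/7, 20 min RT; lum. Norm: DMSO vs 100 uM tamoxifen; AC50 Hill fit.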

[6] = Cellular Toxicity (caspase-3) Jurkat (AID 655);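 note: cells exposed to compound for 16 h at 37 °C before reading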
Procedure, shortened: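 Luminescent caspase-3/7 readout (aminoluciferin substrate cleavage) in human T-cell leukemia Jurkat cells after 16 hr compound exposure. Concentration-response normalized to DMSO and 100 uM tamoxifen; AC50 by standard Hill equation.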

[7] = Cellular Toxicity (caspase-3) HUV-EC-C (AID 656)
Procedure, shortened: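 Luminescent caspase-3/7 activation (aminoluciferin substrate cleavage) in HUV-EC-C cells after 16 hr compound exposure, 37°C. Signal normalized to DMSO basal and 100 uM tamoxifen as 100%; AC50 from concentration-response fitted with the Hill equation.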

[8] = Cellular Toxicity (caspase-3) SHSY5Y (AID 657);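 note: cells exposed to compound for 16 hours at 37 °C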
Procedure, shortened: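 Luminescent caspase-3/7 readout (aminoluciferin release) in SH-SY5Y cells after 16 h compound exposure in complete medium. Activity scaled between DMSO basal and 10 uM staurosporine as 100%; concentration-response fitted to Hill equation for AC50.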

[9] = Cellular Toxicity (caspase-3) BJ (AID 658);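 note: cells exposed to compound for 16 hours; 0% = DMSO basal and 100% = 10 µM staurosporine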
Procedure, shortened: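 Luminescent aminoluciferin-substrate cleavage reports caspase 3/7 activity in normal human BJ fibroblasts after 16 hr compound exposure at 37 °C. Normalized to DMSO (basal) and 10 uM staurosporine (100%); AC50 from Hill fit of concentration-response.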

[10] = Cellular Toxicity (caspase-3) MRC-5 (AID 659);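 note: cells exposed to compound for 16 h at 37 °C; 0% = DMSO basal and 100% = 10 µM staurosporine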
Procedure, shortened: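 Luminescence from caspase-cleaved aminoluciferin substrate (Caspase-Glo 3/7, 1 hr RT) reports caspase 3/7 activity in MRC-5 lung fibroblasts after 16 hr compound exposure. Normalized to DMSO basal and 10 uM staurosporine as 100%; AC50 from Hill fits.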

[11] = Cellular Toxicity (caspase-3) Mesangial (AID 660);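 note: combined caspase 3 and 7 activity read by Caspase-Glo luminescence; cells exposed to compound for 16 h before the caspase read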
Procedure, shortened: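 Concentration-response qHTS: compound-induced rise in caspase 3/7 luminescence in human mesangial cells after 16 h, normalized to DMSO and 100 uM tamoxifen controls.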

[12] = Cellular Toxicity (caspase-3) H-4-II-E (AID 663);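 note: cells exposed to compound for 16 hr before readout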
Procedure, shortened: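 Luminescence from caspase-cleaved aminoluciferin substrate, read 20 min after reagent addition, reports caspase 3/7 activation in rat H-4-II-E cells after 16 hr compound exposure. Normalized to DMSO (basal) and 100 uM tamoxifen (100%); AC50 from Hill fits.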

[13] = Cellular Toxicity (caspase-3) Hek293 (AID 664); details: HEK293 caspase-3 activation, DMSO = 0%, 100 µM tamoxifen = 100%; at 92.2 µM (top of the series);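 note: cells exposed to compound for 16 h at 37 °C before readout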
Procedure, shortened: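 Activation of caspase-3/7 is measured as increased luminescence from cleaved peptide-aminoluciferin substrate in HEK293 cells treated 16 hours at 37 °C. AC50 values come from Hill-equation fits of concentration-response data.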

[14] = Cellular Toxicity (caspase-3) N2a (AID 665);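 note: compound exposure lasted 16 h at 37 °C before readout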
Procedure, shortened: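 Plated mouse neuroblastoma N2a cells received titrated compounds for 16 h in complete medium. Caspase activity was then detected with a peptide-aminoluciferin luminescent reagent.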

[15] = target: Glucocorticoid receptor (Homo sapiens) (UniProt P04150); experiment: GR-EFC Redistribution (AID 451; calls by dose curve; note: potency is the fitted concentration of half-maximal effect); details: CHO-K1 GR-EFC translocation, beta-gal luminescence, 2 h
Sequence of Glucocorticoid receptor (Homo sapiens) (P04150 whole entry, looked up, the tested form may be a part): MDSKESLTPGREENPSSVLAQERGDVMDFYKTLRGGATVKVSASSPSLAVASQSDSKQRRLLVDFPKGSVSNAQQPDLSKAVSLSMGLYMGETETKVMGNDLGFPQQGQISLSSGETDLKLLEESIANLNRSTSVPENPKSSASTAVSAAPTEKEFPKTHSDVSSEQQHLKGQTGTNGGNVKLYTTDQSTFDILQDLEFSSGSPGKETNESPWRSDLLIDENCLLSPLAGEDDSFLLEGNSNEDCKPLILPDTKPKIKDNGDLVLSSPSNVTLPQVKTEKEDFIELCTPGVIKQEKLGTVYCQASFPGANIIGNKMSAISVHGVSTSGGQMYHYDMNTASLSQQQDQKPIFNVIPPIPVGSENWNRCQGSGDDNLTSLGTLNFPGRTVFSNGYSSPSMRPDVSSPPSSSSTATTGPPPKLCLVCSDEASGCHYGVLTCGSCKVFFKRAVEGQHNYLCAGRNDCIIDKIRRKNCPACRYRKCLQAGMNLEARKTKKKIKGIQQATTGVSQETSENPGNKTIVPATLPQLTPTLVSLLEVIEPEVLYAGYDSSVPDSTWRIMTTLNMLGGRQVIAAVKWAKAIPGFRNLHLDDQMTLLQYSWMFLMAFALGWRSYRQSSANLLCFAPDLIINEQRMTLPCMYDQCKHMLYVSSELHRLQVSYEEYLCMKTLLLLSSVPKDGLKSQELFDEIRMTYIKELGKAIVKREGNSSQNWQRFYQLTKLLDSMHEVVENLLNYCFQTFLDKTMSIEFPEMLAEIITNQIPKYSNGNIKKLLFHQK
Procedure, shortened: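 CHO-K1 cells stably expressing nuclear-localized β-gal enzyme acceptor and GR fused C-terminally to the enzyme donor fragment; ligand-driven nuclear translocation restores β-gal by complementation. Compounds titrated up to 46 uM final, 2 h at 37 °C; luminescence read.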

[16] = Cell Viability - N2a (AID 540); details: N2a mouse neuroblastoma cell viability; activity change, negative = cytotoxicity: at 92.2 µM (top of the series);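 note: cells exposed to compound for 40 h at 37 °C; nearly all actives have a fitted effect of over 45% in size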; note: potency is the fitted concentration of half-maximal effect;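 for activity change, negative = cytotoxicity: plate controls were DMSO alone for no effect and tamoxifen control for full effect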
Procedure, shortened: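 First, 1500 N2a cells per well incubate 5 hr at 37 °C; next, compounds are added and incubated 40 hr at 37 °C; finally CellTiter-Glo is added and luminescence read after 20 min, with AC50 derived by Hill modeling.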

[17] = Cell Viability - H-4-II-E (AID 543);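 note: cells exposed to compound for 40 hours; nearly all actives have a fitted effect of over 35% in size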; note: potency is the fitted concentration of half-maximal effect
Procedure, shortened: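 Here, cytotoxicity is measured in the rat hepatoma line H-4-II-E as loss of intracellular ATP after 40 hr compound treatment, detected by luciferase luminescence.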

[18] = target: 3',5'-cyclic-AMP phosphodiesterase 4B (Homo sapiens) (UniProt Q07343); experiment: qHTS Assay for Inhibitors of PDE-IV (AID 607; active = well fitted activation curve with a large enough effect in the main read-out, with a control signal flat, not every such curve was filed as active; note: % of control where 0% means no effect)
Sequence of 3',5'-cyclic-AMP phosphodiesterase 4B (Homo sapiens) (Q07343 whole entry, looked up): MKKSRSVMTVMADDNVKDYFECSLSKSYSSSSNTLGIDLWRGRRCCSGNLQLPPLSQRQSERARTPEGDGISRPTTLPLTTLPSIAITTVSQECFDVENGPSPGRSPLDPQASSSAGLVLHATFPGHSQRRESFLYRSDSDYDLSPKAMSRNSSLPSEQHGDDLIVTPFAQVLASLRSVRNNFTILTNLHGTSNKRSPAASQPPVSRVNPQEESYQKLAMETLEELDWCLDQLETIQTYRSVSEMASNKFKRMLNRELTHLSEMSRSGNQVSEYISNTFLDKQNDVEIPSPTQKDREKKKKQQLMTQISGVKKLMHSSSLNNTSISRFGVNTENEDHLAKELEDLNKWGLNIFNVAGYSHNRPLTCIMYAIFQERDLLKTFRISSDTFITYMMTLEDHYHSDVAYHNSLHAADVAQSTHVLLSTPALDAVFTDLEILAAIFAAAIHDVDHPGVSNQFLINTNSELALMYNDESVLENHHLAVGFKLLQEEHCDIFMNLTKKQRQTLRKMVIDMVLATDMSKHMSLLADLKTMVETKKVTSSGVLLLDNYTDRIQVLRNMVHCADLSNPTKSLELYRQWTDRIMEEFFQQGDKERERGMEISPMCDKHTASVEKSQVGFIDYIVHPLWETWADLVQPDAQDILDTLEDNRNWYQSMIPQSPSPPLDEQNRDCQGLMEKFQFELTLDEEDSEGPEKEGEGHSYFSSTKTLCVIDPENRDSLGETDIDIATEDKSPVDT
Procedure, shortened: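 Cell-based read-out of cAMP via a modified cyclic nucleotide-gated channel and membrane potential dye (535/590 nm) in HEK293 cells expressing PDE4 endogenously. Compounds tested up to 22.9 uM final; 100 uM RO 20-1724 reference.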

[19] = target: Mitogen-activated protein kinase 10 (Mus musculus) (UniProt Q61831); experiment: JNK3 AlphaScreen Assay (AID 530; active = well fitted curve in either direction with a large enough effect, not every such curve was filed as active;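 note: kinase came from lysate of stimulated human HepG2 cells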; note: potency is the fitted concentration of half-maximal effect)
Procedure, shortened: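 JNK3 came from HepG2 lysates pre-activated with IL-1beta and TNF-alpha and phosphorylated biotinylated GST-cJun (1-79) at 10 uM ATP, pH 7.6, room temperature. Compounds were titrated. AlphaScreen signal used anti-phospho-cJun (Ser73) antibody.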

[20] = Cell Viability - NIH 3T3 (AID 541);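 note: cells exposed to compound for 40 hours; nearly all actives have a fitted effect of over 25% in size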; note: potency is the fitted concentration of half-maximal effect;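 for activity change, negative = cytotoxicity: plate controls were DMSO alone for no effect and tamoxifen positive control for full effect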
Procedure, shortened: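 AC50 values reflect concentration-dependent loss of intracellular ATP in NIH 3T3 cells after 40 hr treatment in complete culture medium, quantified by luciferase-based luminescence.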

CCCCC(CC)COC(=O)C(C#N)=C(c1ccccc1)c1ccccc1 (stereo not drawn)
inactive: Potency [1] | Potency [2] | Potency [3] | Potency [4] | outcome [5] | Potency [6] | outcome [7] | outcome [8] | outcome [9] | outcome [10] | outcome [11] | outcome [12] | caspase-3 activation [13] 2.23% | outcome [14]

Cc1cc(O)c2c(c1)C(=O)c1cc(O)cc(O)c1C2=O
active: activity change, negative = cytotoxicity [16] -117% | Potency [1] 31.6 µM | Potency [17] 63.1 µM
inactive: Potency [15] > 46 µM | Potency [3] | outcome [18] | outcome [5] | Potency [6] | outcome [7] | outcome [8] | outcome [9] | outcome [10] | outcome [11] | outcome [12] | caspase-3 activation [13] -8.76% | outcome [14]

CCCCc1ccc2nc(NC(=O)OC)[nH]c2c1
inactive: Potency [19] | outcome [18]

COC(=O)[C@H](Cc1ccccc1)NC(=O)[C@@H](N)CC(=O)O (H-Asp-Phe-OMe)
inactive: Potency [19] | Potency [16] | Potency [20] | Potency [1] | Potency [17] | Potency [2] | Potency [3] | Potency [4] | outcome [5] | Potency [6] | outcome [7] | outcome [8] | outcome [9] | outcome [10] | outcome [11] | outcome [12] | caspase-3 activation [13] 1.4% | outcome [14]

CN1CCC(=C2c3ccccc3CCc3sccc32)CC1
inactive: Potency [19]

Nc1nc(OCc2ccccc2)c2[nH]cnc2n1
inactive: Potency [15] > 46 µM | outcome [18]

NS(=O)(=O)c1cc(C(=O)O)c(NCc2ccco2)cc1Cl
inactive: Potency [19] | Potency [16] | Potency [20] | Potency [1] | Potency [2] | Potency [3] | Potency [4] | outcome [18] | outcome [5] | Potency [6] | outcome [7] | outcome [8] | outcome [9] | outcome [10] | outcome [11] | caspase-3 activation [13] 2.23% | outcome [14]

CC1(C)NC(=O)N(c2ccc([N+](=O)[O-])c(C(F)(F)F)c2)C1=O
inactive: Potency [19] | outcome [18]

C[C@H](Cc1ccc(O)c(O)c1)[C@@H](C)Cc1ccc(O)c(O)c1
inactive: Potency [15] > 46 µM | outcome [18]

CC1(C)C(=O)N(CCN2CCC(C(=O)c3ccc(F)cc3)CC2)c2ccccc21
inactive: Potency [15] > 46 µM | outcome [18]

O=C1c2ccccc2-c2n[nH]c3cccc1c23
active: Potency [19] 1 µM
inactive: outcome [18]

O=c1cc(N2CCOCC2)oc2c(-c3ccccc3)cccc12
inactive: Potency [15] > 46 µM | Potency [19] | outcome [18]

CNC[C@H](O)c1ccc(O)c(O)c1
inactive: Potency [19] | outcome [18]

Cc1nc2n(c(=O)c1CCN1CCC(c3noc4cc(F)ccc34)CC1)CCCC2
inactive: Potency [19] | outcome [18]

O=c1c(O)c(-c2ccc(O)cc2O)oc2cc(O)cc(O)c12
inactive: Potency [15] > 46 µM | Potency [19] | outcome [18]

CS(=O)(=O)OCCCCOS(C)(=O)=O
inactive: Potency [19] | Potency [16] | Potency [20] | Potency [1] | Potency [17] | Potency [2] | Potency [3] | Potency [4] | outcome [5] | Potency [6] | outcome [7] | outcome [8] | outcome [9] | outcome [10] | outcome [11] | outcome [12] | caspase-3 activation [13] -0.303% and 2.3% | outcome [14]

CN(C)c1ccc2nc3ccc(=[N+](C)C)cc-3sc2c1
active: Potency [16] 2.51 µM | Potency [20] 0.631 µM | Potency [1] 2.51 µM | Potency [17] 7.94 µM | Potency [2] 15.8 µM | Potency [3] 31.6 µM | Potency [4] 31.6 µM
inactive: outcome [5] | Potency [6] | outcome [7] | outcome [8] | outcome [9] | outcome [10] | outcome [11] | outcome [12] | caspase-3 activation [13] -0.51% | outcome [14]

CCC1=C(C)CN(C(=O)NCCc2ccc(S(=O)(=O)NC(=O)NC3CCC(C)CC3)cc2)C1=O (stereo not drawn)
inactive: Potency [15] > 20.6 µM | Potency [19] | outcome [18]

COc1ccc2cc([C@H](C)C(=O)O)ccc2c1
inactive: Potency [19]

O=C(O)c1cc(=O)c2c(OCC(O)COc3cccc4oc(C(=O)O)cc(=O)c34)cccc2o1
inactive: Potency [19] | outcome [18]

Cc1cc2cc3c(C)cc(=O)oc3c(C)c2o1
inactive: Potency [19] | outcome [18]

Cc1ccc(C)c(OCCCC(C)(C)C(=O)O)c1
inactive: Potency [19] | Potency [16] | Potency [20] | Potency [1] | Potency [17] | Potency [2] | Potency [3] | Potency [4] | outcome [18] | outcome [5] | Potency [6] | outcome [7] | outcome [8] | outcome [9] | outcome [10] | outcome [11] | outcome [12] | caspase-3 activation [13] -2.65% | outcome [14]

CC(=O)Nc1ccc(O)cc1
inactive: Potency [19] | Potency [16] | Potency [20] | Potency [1] | Potency [17] | Potency [2] | Potency [3] | Potency [4] | outcome [5] | Potency [6] | outcome [7] | outcome [8] | outcome [9] | outcome [10] | outcome [11] | outcome [12] | caspase-3 activation [13] -1.09% | outcome [14]

Source: PubChem BioAssay (NCATS)
